Compound activity: PubChem BioAssay, The Scripps Research Institute Molecular Screening Center
PME-1 primary: PME-1 (human) inhibition; hit rate 0.53% among 320,000; inhibition, % at 5.9 µM; recombinant PME-1, FP-Rh probe fluorescence polarization;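 active = inhibition above the campaign mean of all compounds plus 3 SD, cut at about 26% in these data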;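 also: competitive labeling of PME-1 active site by serine hydrolase directed probe; inhibitors block probe labeling so polarization falls and inhibition rises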
PREPL inh: human PREPL enzyme inhibition | AID 2751 | inhibition, % at 5.96 µM | recombinant PREPL, fluorescence polarization activity-based probe | hit rate 0.68% among 320,000; in the data active = inhibition above about 43%
Fam108B counter: blocks mouse Fam108B hydrolase in RBBP9 counter-screen | recombinant Fam108B, FP-Rh probe fluorescence polarization | inhibition, % at 9.51 µM | hit rate 0.33% among 300,000 | AID 1947;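 active = inhibition above the screen mean inhibition plus 3 SD, computed separately per campaign, cut at about 18% in these data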;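 also: inhibitors lower polarization as less probe binds the enzyme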
LYPLA1 counter: counter-screen for PME1 inhibitors: inhibitors of human LYPLA1 | recombinant LYPLA1, FP-Rh probe fluorescence polarization | AID 2174 | O75608 | hit rate 0.16% among 320,000 | inhibition, % at 5.9 µM;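 active = inhibition above the mean of all tested compounds plus 3 SD, set per campaign, cut at about 14% in these data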;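 also: inhibitors block serine hydrolase probe labeling of LYPLA1 so polarization falls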
LYPLA2 inh: blocks human lysophospholipase 2, a PME1 counter-screen | inhibition, % at 5.9 µM | recombinant LYPLA2, FP-Rh probe fluorescence polarization | O95372 | hit rate 0.38% among 320,000;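 active = inhibition above the screen-wide mean plus 3 SD, limit set per campaign, cut at about 26% in these data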
Target sequence (O95372 whole entry, looked up): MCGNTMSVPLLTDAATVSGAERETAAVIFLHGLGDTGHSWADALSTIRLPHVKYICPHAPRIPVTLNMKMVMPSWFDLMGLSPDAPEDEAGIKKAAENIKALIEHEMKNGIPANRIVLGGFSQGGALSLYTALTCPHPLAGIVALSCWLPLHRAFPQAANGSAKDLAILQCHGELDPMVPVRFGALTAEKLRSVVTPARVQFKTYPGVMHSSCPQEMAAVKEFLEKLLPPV
GSTO1 inh: counter-screen for RBBP9 inhibitors: inhibitors of human GSTO1; P78417; recombinant GSTO1, activity-based probe fluorescence polarization; inhibition, % at 5.96 µM; hit rate 1.1% among 300,000;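 active = inhibition above the campaign mean inhibition plus 3 SD, cut at about 35% in these data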
Target sequence (P78417 whole entry, looked up): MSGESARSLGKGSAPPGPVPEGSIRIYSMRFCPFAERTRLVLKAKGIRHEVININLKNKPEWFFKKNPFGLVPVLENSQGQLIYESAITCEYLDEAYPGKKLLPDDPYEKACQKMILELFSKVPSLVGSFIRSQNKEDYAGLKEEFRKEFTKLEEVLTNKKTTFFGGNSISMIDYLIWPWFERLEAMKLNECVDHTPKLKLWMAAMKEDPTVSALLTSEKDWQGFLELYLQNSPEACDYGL
LYPLA2 conf: LYPLA2 (human) inhibition, confirmation counter-screen; shares compounds with LYPLA2 inh; recombinant LYPLA2, FP-Rh probe fluorescence polarization; inhibition, % at 5.9 µM; AID 2232; hit rate 72% among 1,100;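 active = mean inhibition across replicates above the hit cutoff set in the primary screen, cut at about 26% in these data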;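 also: blocked labeling of the enzyme by serine hydrolase FP-Rh probe lowers polarization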
LYPLA2 gel ABPP: blocks human acyl-protein thioesterase 2 in gel ABPP. rhLYPLA2 in mouse brain proteome, gel ABPP FP-Rh. AID 652029. shares compounds with LYPLA2 inh. hit rate 30% among 150. inhibition, % at 20 µM;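 active = inhibition of LYPLA2 enzyme probe labeling above about 50%, limit read from the data; inactive = inhibition below that limit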;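 also: loss of FP-Rh probe labeling of the LYPLA2 gel band measured as band density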
Of the large screens only hits and unclear results are named; the others gave an inactive call (follow-up assays come after a bar, where shown). A selection: hits, their analogues and other compounds. The true share with any hit is near 1.9%.

COc1ccc(C(=O)CCC(=O)N2CCN(c3ccc([N+](=O)[O-])cc3)CC2)cc1	LYPLA2 inh 29 | LYPLA2 conf inactive
CC1CCCN(C(=O)CN2C(=O)C(C)Oc3ccccc32)C1 (stereo not given)	LYPLA2 inh 29 | LYPLA2 conf inactive
Cc1ncc([N+](=O)[O-])n1CC(=O)Nc1ccccc1F	LYPLA2 inh 27.6 | LYPLA2 conf 26.6
Nc1nc(N)c(N=Nc2ccc(SCC(=O)O)cc2)c(=O)[nH]1	none
O=C(NC1CCCC1)C(c1ccc(Cl)cc1)N(Cc1ccc(F)cc1)C(=O)CCl (stereo not given)	none
CCCc1nnc(SCC(=O)N2CCCCC2C)n1CCOC (stereo not given)	none
COC(=O)c1c(NC(=O)CN2CCN(c3ncccn3)CC2)sc(C(N)=O)c1C	LYPLA2 inh 30.6 | LYPLA2 conf inactive
O=C1/C(=C/c2cccs2)SC(=S)N1NS(=O)(=O)c1ccccc1	none
Cc1ncc([N+](=O)[O-])n1CC(=O)Nc1cccc(C(F)(F)F)c1	LYPLA2 inh 50.9 | LYPLA2 conf 41.4
COc1cc2[nH]c(C(=O)N3CCC(Cc4ccccc4)CC3)cc2c(OC)c1OC	LYPLA2 inh 33.5 | LYPLA2 conf inactive
Cc1[nH]c2ccccc2c1/C=N/NC(=O)c1ccccc1	none
Cc1noc(C)c1CSCC(=O)N1CCN(c2ccc([N+](=O)[O-])cc2)CC1	LYPLA2 inh 28 | LYPLA2 conf inactive
Cc1cc(N2CCN(c3ccc(C(F)(F)F)cc3[N+](=O)[O-])CC2)c2ccccc2n1	LYPLA2 inh 29.3 | LYPLA2 conf 25.8
CCOC(=O)[C@@H]1[C@H]2COc3cc(OC)ccc3[C@H]2N2C(=O)N(c3ccc(C)cc3)C(=O)[C@@]12C	none
O=C(c1ccncc1)N1CCCC(N2CCN(c3cccc(C(F)(F)F)c3)CC2)C1 (stereo not given)	LYPLA2 inh 26.4 | LYPLA2 conf 42.6
c1ccc2c(N3CCOCC3)nc(N3CCOCC3)nc2c1	none
CC(C)(C)c1ccc(Cn2nnc3c(=O)[nH]c(C4CCN(C(=O)Cc5cccs5)CC4)nc32)cc1	LYPLA2 inh 26.8 | LYPLA2 conf inactive
CCCCCCC(=O)N1CCCC(c2nc(-c3cccc(OC)c3)no2)C1 (stereo not given)	LYPLA2 inh 27 | LYPLA2 conf inactive
O=C(NCc1cccc(Cl)c1)c1cc(COc2ccc3ncccc3c2)on1	LYPLA2 inh 39.5 | LYPLA2 conf 35.7
COc1ccc(/C=C2\Sc3ccc(C(=O)NCc4cccnc4)cc3N(C)C2=O)cc1OC	LYPLA2 inh 28 | LYPLA2 conf inactive
CCOC(=O)c1c(NC(=O)CN2C(=O)NC(C)(c3ccc(Cl)cc3)C2=O)sc(C(=O)NC)c1C (stereo not given)	LYPLA2 inh 41.4 | LYPLA2 conf 34.2
O=C(NCc1ccccn1)c1ccc(OC2CCN(Cc3cccs3)CC2)cc1	LYPLA2 inh 28.0 | LYPLA2 conf inactive
O=C(CNS(=O)(=O)c1ccc(Br)s1)N1CCN(c2ccc(F)cc2)CC1	none
OC(c1ccccc1)(c1ccccc1)c1ccn[nH]1	none
O=C(COc1ccc(Br)cc1)NNC(=S)NC(=O)c1ccccc1[N+](=O)[O-]	LYPLA2 inh 32.9 | LYPLA2 conf 31.1
Cc1ccc(C=Nc2ccccc2C(N)=O)o1	none
CCCc1cc(=O)oc2cc(C)cc(OC(C)C(=O)NCc3cccnc3)c12 (stereo not given)	none
COc1ccc(N2CCN(C(=O)COC(=O)c3ccc(-n4nc(C)cc4C)cc3)CC2)cc1	LYPLA2 inh 43 (no result: Fam108B counter, GSTO1 inh) | LYPLA2 conf 40
Cc1csc(SCC(=O)Nc2ccc(F)cc2Cl)n1	none (no result: PME-1 primary, Fam108B counter, LYPLA1 counter, LYPLA2 inh, GSTO1 inh)
Cn1c(=O)c2c(ncn2CC(=O)N2CCN(c3ccc([N+](=O)[O-])cc3)CC2)n(C)c1=O	LYPLA2 inh 39.7 | LYPLA2 conf 43.0
COc1ccc([C@H]2CC(=O)C=C(c3ccc(F)cc3OCc3ccccc3)C2)cc1OC	LYPLA2 inh 27 (no result: Fam108B counter, GSTO1 inh) | LYPLA2 conf inactive
CCCNC(=O)c1ccc(N2CCC3(CC2)CC(c2ccccc2)=NO3)c([N+](=O)[O-])c1	LYPLA2 inh 28 | LYPLA2 conf inactive
Cc1ccc(Nc2nc(N3CCOCC3)c3ccccc3n2)cc1	none
Cc1nc2ccccc2n1CCC(=O)O	none
CCc1ccc(C2CC(c3ccc(F)cc3)Nc3nc(N)nn32)cc1 (stereo not given)	none
Cc1cc(=O)oc2c(C)c(OCC(=O)N3CCN(c4cccc(Cl)c4)CC3)ccc12	LYPLA2 inh 30.3 | LYPLA2 conf 33.7
O=C(C1CCCN1S(=O)(=O)c1ccc(Cl)cc1)N1CCCCC1 (stereo not given)	none
COc1ccc(Cc2nn3c(-c4cc(OC)c(OC)c(OC)c4)nnc3s2)cc1	none
CC1(OC(=O)C2CCCC2)C(=O)C=C2C=C(c3ccsc3)N(C(CO)CO)C=C2C1=O (stereo not given)	none
CCCC(=O)Nc1ccc(N2CCN(C(=O)c3cc4ccccc4o3)CC2)cc1	LYPLA2 inh 45.1 | LYPLA2 conf 49.6
O=[N+]([O-])c1ccc(Sc2ccccn2)nc1	none
COc1cccc(/C=N/NC(=O)N/N=C/c2cccc(OC)c2O)c1O	none
COc1cc(OC)c(/C=C2\SC(=O)N(CC(=O)Nc3ccccc3F)C2=O)c(OC)c1	none
Cc1sc(NC(=O)c2sc3nc4c(C)cccc4cc3c2N)c(C#N)c1C	none
O=C(C1CCC(=O)N1Cc1ccccc1Cl)N1CCN(c2cccc(Cl)c2)CC1 (stereo not given)	LYPLA2 inh 33.8 | LYPLA2 conf 31.5
CC(=O)N1N=C(c2ccc(Cl)cc2)CC1c1ccco1 (stereo not given)	none
O=S(=O)(c1ccc(NC(=S)N2CCN(c3ccccc3F)CC2)cc1)N1CCOCC1	LYPLA2 inh 38 | LYPLA2 conf 30
Cc1ccc(F)cc1CNC(=O)c1cc(COc2ccc3ncccc3c2)on1	LYPLA2 inh 45.7 | LYPLA2 conf 54.0 | LYPLA2 gel ABPP inactive
COc1ccc(COC(=O)c2ccc(C)c(S(=O)(=O)N3CCOCC3)c2)cc1F	none
CCCNC(=O)c1ccc(N2CCC3(CC2)CC(c2ccccc2)=NO3)c(N)c1	none
Cc1nc2ccccc2c2c1C(=O)NC2=O	none
